This is a sample that favours compounds with a hit; in the whole collection about 32% have one here.
CYP2C19 act – activators of human cytochrome P450 2C19; recombinant CYP2C19, luciferin-H EGE luminescence; active compounds read high; 0 = fully inhibited enzyme, 1 = untreated enzyme; 96,000 tested, under 10 active; P33261; activation factor at 5 µM; AID 1025;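 active = activation factor of at least 2 at 5 µM in the primary screen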;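 also: 0 = wells with 2.5 mM tranylcypromine and 1 = vehicle-only wells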
CYP2C9 act – activators of human CYP2C9. P11712. recombinant CYP2C9, luciferin-H conversion, luminescence; active compounds read high; factor 1 = untreated enzyme, 0 = blocked. activation factor at 5 µM. hit rate 1.4% among 96,000;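 active = activation factor of 2 or more for CYP2C9 at a 5 µM dose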;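 also: 0 = sulfaphenazole-blocked wells and 1 = vehicle-only wells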
Target sequence (P11712 whole entry, looked up): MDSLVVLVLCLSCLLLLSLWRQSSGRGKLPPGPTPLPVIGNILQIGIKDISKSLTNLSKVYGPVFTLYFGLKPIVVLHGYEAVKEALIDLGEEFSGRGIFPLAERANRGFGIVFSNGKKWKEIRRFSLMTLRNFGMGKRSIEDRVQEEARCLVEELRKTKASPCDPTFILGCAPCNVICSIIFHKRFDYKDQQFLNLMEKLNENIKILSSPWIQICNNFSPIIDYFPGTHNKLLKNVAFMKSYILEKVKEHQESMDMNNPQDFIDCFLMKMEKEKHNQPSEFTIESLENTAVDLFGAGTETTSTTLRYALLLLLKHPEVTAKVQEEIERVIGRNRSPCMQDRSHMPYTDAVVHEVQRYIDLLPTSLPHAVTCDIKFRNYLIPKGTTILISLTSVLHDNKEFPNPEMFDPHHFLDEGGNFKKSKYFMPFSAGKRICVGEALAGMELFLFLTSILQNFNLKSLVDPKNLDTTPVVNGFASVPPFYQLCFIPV
PostGolgi yeast – growth inhibition of a yeast mutant, post-Golgi transport screen. post-Golgi transport phenotypic cell assay. inhibition, % at 10 µM. hit rate 0.9% among 98,000;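 also: yeast cells grown in 1536-well plates; yeast grown about 18 h at 30C before absorbance read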
CYP2C19 inhib – inhibitors of human CYP2C19 | CYP2C19 Supersomes, luciferin-H EGE luminescence, 30 min | inhibition, % at 5 µM | hit rate 21% among 96,000 | AID 778;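 active = CYP2C19 inhibition above a set limit at 5 µM in the primary screen, cut at about 50% in these data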;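 also: plate controls were negative control wells for no effect and 2.5 mM tranylcypromine positive control for full effect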
PostGolgi ctrl – inhibits growth of the yeast control strain | inhibition, % at 10 µM | AID 738 | efflux-deficient yeast background strain, growth absorbance A615, 16 h | hit rate 5% among 98,000
CYP2C9 inh – blocks human cytochrome P450 2C9. CYP2C9 Supersomes, luciferin-H conversion, luminescence. inhibition, % at 5 µM. P11712. hit rate 20% among 96,000;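 active = blocking of liver enzyme CYP2C9 beyond about 50% at 5 µM, limit read from the data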
Starred values were filed as active, the others as inactive; . = not tested or not shown. Rule as the data show it, unless noted: active = inhibition above about 30%; inactive = the rest.

SMILES	CYP2C19 act	CYP2C9 act	PostGolgi yeast	CYP2C19 inhib	PostGolgi ctrl	CYP2C9 inh
O=C(NCCCn1ccnc1)c1ccc(Cl)c(S(=O)(=O)N2CCOCC2)c1	0.6	0	4	36	0	97*
N#Cc1cccc(NC(=O)Nc2cccs2)c1	0.6	0.2	-4	42	7	84*
CCC(=O)N1CCN=C1SCc1ccc(Cl)cc1	0.2	0.8	-5	84*	23	19
O=C(COC(=O)c1ccc2c(c1)OCO2)NCc1ccc(Cl)cc1	0.6	2*	0	37	-2	-98
O=C(NCc1cccnc1)c1noc2c1CCCCC2	0.1	1	0	90*	5	0
CCOC(=O)c1ccc(CSc2ncn[nH]2)o1	0.8	1	0	21	-1	4
COc1ccc(-c2nn(-c3ccccc3)cc2/C=N/N2C(=O)CSC2=S)cc1	0.9	0.7	86*	8	85*	30
Cc1ccc2nc(N3CCN(Cc4nnnn4Cc4ccccc4)CC3)c(C#N)cc2c1	0.2	0.1	-5	78*	20	89*
Fc1ccccc1N1CCN(c2cnc3ccccc3n2)CC1	0.7	0.9	3	25	27	8
Cc1cccc(C)c1Nc1nnc(SCc2cc([N+](=O)[O-])cc3c2OCOC3)s1	1.1	0.5	4	-5	33*	51*
Cc1ccc(C(=O)OCC(=O)Nc2sc3c(c2C#N)CCCC3)cc1NC(=O)c1ccco1	0.7	0.1	13	34	-9	91*
N#Cc1nc(-c2cccs2)oc1N1CCN(Cc2ccccc2)CC1	0.8	1.2	2	19	14	-17
COc1ccc2[nH]c(C)c(CCN3C(=O)C4CC=CCC4C3=O)c2c1 (configuration not stated)	0	0.4	1	97*	23	58*
COc1cccc(C(=O)CSc2nnc(CNS(=O)(=O)c3ccc(C)cc3)n2C)c1	1	1	-32	-2	5	2
COc1c(F)c(F)c(C(=O)O)c(Nc2ccccc2)c1F	0.9	1	-2	14	4	0
O=[N+]([O-])c1ccc(N=Nc2ccc(O)cc2O)cc1	0.3	0.4	-3	69*	4	57*
OCCOCCn1c2ccccc2c2ccccc21	0.5	0.8	-3	55*	-12	21
Cc1onc(-c2c(F)cccc2Cl)c1C(=O)N1CCCc2ccccc21	0.3	0.7	12	66*	-1	26
COCCNC(=O)CN(c1ccccc1OC)S(C)(=O)=O	1	1.1	1	-3	0	-5
COc1ccc(NC(=O)N2CCN(c3nc(-c4cccc(OC)c4)cs3)CC2)cc1	.	.	-17	.	41*	.
CS(=O)(=O)Nc1ccccc1C(=O)N1CCCC1	0.9	0.9	-4	7	8	14
Cc1cccc(-n2c(C)nc3c(cnn3-c3ccc(F)cc3)c2=O)c1	1	0.9	-4	4	33*	14
Cc1ccc(NC2=CC(=O)OC(C)C2)cc1 (configuration not stated)	1.1	1.1	-5	-8	6	-9
Cc1ccc(S(=O)(=O)NCc2ccco2)cc1C	0.2	2.7*	-3	80*	7	-172
COc1ccc(-n2cnc3ccccc32)cc1	0.4	0.4	9	61*	5	59*
SMILES	CYP2C19 act	CYP2C9 act	PostGolgi yeast	CYP2C19 inhib	PostGolgi ctrl	CYP2C9 inh
Nc1ccccc1SCC(=O)N1CCc2ccccc21	0.2	0.7	-2	76*	3	33
Fc1ccc(CNc2ncnc3c2cnn3-c2ccccc2)cc1	0.8	0.4	-2	19	12	58*
COc1nc(NCc2ccco2)nc(N2CCC(C)CC2)n1	0.9	1.5	16	10	8	-49
C=CCSc1nnc2c(n1)OC=Nc1ccccc1-2	0.5	0.8	0	49	-1	20
Cc1ccc(S(=O)(=O)c2c(N)n(NC(=O)c3ccco3)c3nc4ccccc4nc23)cc1	0.6	0.9	14	44	7	8
CCOC(=O)N1CCN(C(=O)c2ccccc2NC(=O)c2ccc(OC)cc2)CC1	1	1	0	2	1	-1
O=C(CSc1nc2ccccc2c(=O)n1Cc1ccco1)c1ccccc1	0.7	0.3	-4	34	31*	72*
O=C(c1cccc(C(F)(F)F)c1)N1CCOC12CCN(c1ncc(C(F)(F)F)cc1Cl)CC2	0.9	0.8	0	9	19	20
N#CCCn1cc(C(CC(=O)c2ccc(Br)cc2)C(=O)O)c2ccccc21 (configuration not stated)	0.7	0.4	1	29	-8	58*
Cc1ccc(-c2nc(N/N=C/c3cccnc3)c3ccccc3n2)cc1	0	0.2	-5	96*	3	82*
CO/N=C(\Cn1ncc(NC2CCCCC2)c(Br)c1=O)c1ccc(Cl)cc1	0.9	0.5	23	7	76*	54*
Cc1cc(C)cc(NC(=O)c2cccn2-c2ncc(C(F)(F)F)cc2Cl)c1	0.5	0.8	-3	50	14	20
O=S(=O)(Nc1ccc(-c2nc3cccnc3s2)cc1)c1cccs1	0.8	0.2	4	24	-3	83*
O=C(CSc1nc2c(sc3ccccc32)c(=O)n1CCO)NCc1ccco1	0.8	0.6	0	23	13	43
Cn1c(=O)oc2cc(C(=O)c3ccccc3)ccc21	0.8	1.1	8	20	-3	-13
COc1ccc(OC)c(S(=O)(=O)Nc2cc(OC)c(Cl)cc2OC)c1	0.4	0.4	4	57*	20	56*
CCOC(=O)c1ccc2c(c1)C(=O)N(C1CCCCC1)C2=O	1.1	1	8	-7	-9	-5
COc1ccc(Cl)cc1NC(=O)CN1C(=O)CSC1=O	1.1	1.3	-1	-10	13	-25
O=C(CSCc1ccc(Br)cc1)N1CCOCC1	0.1	1	-3	94*	-2	4
O=C(c1c[nH]c(C(=O)C(Cl)(Cl)Cl)c1)c1ccccc1Cl	0.6	0.3	-3	41	6	72*
Cc1ccc(NC(=O)COc2ccc(Br)cc2CO)cc1	0.3	0.4	15	74*	13	56*
Nc1nc(CSc2nc3ccccc3[nH]2)cs1	0.2	0.6	7	76*	5	44
